Assay [1] deals with Lysosomal acid glucosylceramidase (Homo sapiens) (UniProt P04062). As to the kind of experiment: Glucocerebrosidase-p2 (AID 348; in the data active = potency below about 10 µM; also: potency is read from the fitted curve at half-maximal effect). The note with it: purified GBA, blue fluorogenic substrate, 40 min. Put shortly: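 Compounds titrated from 0.6 nM upwards against 0.2 nM enzyme in pH 5.9 citric acid/KH2PO4, taurocholate, tween-20; blue fluorogenic substrate 80 uM, 40 min room temperature, stopped and read Ex 365/Em 440 for AC50.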
Lysosomal acid glucosylceramidase (Homo sapiens), sequence (P04062 whole entry, looked up): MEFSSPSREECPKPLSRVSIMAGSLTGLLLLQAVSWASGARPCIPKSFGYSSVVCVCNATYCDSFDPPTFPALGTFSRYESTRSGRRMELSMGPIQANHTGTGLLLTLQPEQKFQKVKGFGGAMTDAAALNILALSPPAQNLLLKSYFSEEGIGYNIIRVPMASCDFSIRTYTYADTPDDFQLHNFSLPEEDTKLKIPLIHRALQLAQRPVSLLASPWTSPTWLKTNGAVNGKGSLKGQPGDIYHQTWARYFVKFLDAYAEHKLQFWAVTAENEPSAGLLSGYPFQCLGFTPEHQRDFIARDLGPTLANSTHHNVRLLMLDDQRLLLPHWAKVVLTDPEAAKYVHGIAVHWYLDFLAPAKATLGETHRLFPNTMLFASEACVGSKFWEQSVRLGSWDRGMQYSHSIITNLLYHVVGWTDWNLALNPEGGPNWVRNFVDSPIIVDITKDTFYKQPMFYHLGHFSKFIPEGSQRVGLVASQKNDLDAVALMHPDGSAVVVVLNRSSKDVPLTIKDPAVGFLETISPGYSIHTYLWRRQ

The target of assay [2] is Cytochrome P450 1A2 (Homo sapiens) (UniProt P05177). As to the kind of experiment: p450-cyp1a2 (AID 410; calls by dose curve; also: potency is read from the fitted curve at half-maximal effect). Summed up: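 Luminescent readout of luciferin formed from Luciferin-ME by human CYP1A2; data normalized against complete inhibition by 57 uM furafylline. Enzyme 20nM, substrate 100uM at Km, 100mM KPO4 buffer, 60 min reaction at room temperature.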
Cytochrome P450 1A2 (Homo sapiens), sequence (P05177 whole entry, looked up): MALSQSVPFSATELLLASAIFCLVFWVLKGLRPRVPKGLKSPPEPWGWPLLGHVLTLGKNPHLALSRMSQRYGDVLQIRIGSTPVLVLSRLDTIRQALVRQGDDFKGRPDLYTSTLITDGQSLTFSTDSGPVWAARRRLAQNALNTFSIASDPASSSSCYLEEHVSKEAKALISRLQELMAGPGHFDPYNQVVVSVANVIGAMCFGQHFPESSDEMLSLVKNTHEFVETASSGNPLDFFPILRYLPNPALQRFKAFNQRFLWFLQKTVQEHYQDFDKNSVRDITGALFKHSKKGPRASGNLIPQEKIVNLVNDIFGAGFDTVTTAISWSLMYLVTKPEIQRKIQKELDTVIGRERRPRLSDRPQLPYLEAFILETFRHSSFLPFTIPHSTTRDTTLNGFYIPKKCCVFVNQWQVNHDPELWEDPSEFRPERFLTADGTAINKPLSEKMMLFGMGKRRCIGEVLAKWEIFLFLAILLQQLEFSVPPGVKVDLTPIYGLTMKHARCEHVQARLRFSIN
Assay [3] can be described thus: Cell Viability - Jurkat (AID 426;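 active = dose-dependent loss of cell ATP signal giving a full or clear fitted curve, ranked by lower potency value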; also: potency is read from the fitted curve at half-maximal effect). The conditions noted are these: qHTS. Put shortly: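 qHTS, 1536-well; Jurkat E6-1, 5000 cells/well, complete medium; cpd 40 hr, 37 °C; CellTiter-Glo 20 min RT; luminescence. AC50 by Hill fit.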
In general terms: In qHTS, concentration-response curves come from the screen itself.

A short description of assay [4]: Cell Viability - Hek293 (AID 427;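 active = compounds whose dose-response curve shows a full or clear partial loss of cell viability, called from curve shape rather than a numeric limit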;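 also: potency is read from the fitted curve at half-maximal effect; cells exposed to compound for 40 hours at 37 °C before reading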). The note with it: qHTS. Summed up:
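qHTS, human embryonic kidney (adenovirus-transformed) cells; 40 hr cpd, 37 °C; CellTiter-Glo ATP luminescence. Norm: DMSO = 0, 100 uM tamoxifen = 100% inhibition. Hill-fit AC50.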

Assay [5] can be described thus: Cell Viability - HepG2 (AID 433; calls by dose curve;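 also: potency is read from the fitted curve at half-maximal effect; potency for ATP loss meaning cytotoxicity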). The conditions noted are these: qHTS. Summed up: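 Read-out is luciferase-based quantitation of cellular ATP as a measure of viable HepG2 cells after 40 h treatment at 37 °C. Signal decrease is scaled between DMSO-only and 100 uM tamoxifen controls, with AC50 fitted by the Hill equation.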
Assay [6] in a line: Stat Signaling Pathway (AID 446; active = well fitted curve in either direction with a large enough effect, not every such curve was filed as active;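 also: ME-180 cervical cancer cells given 40 pM IL-6 alongside compound; SIE-controlled beta-lactamase reporter measured as 460/530 nm FRET emission ratio; % is scaled to controls: 0 for no effect and ±100 for the full control effect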). The note with it: ME-180 SIE beta-lactamase reporter, IL-6 stimulated, 5 h; at 7.69 µM (top of the series) unless noted. Put shortly:
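Screening format detects activators and inhibitors alike: ME-180 SIE-bla cells stimulated at 40 pM IL-6 for 5 hrs with compound, then dual-emission beta-lactamase read at 405 nm excitation.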

Assay [7] has as its target Glucocorticoid receptor (Homo sapiens) (UniProt P04150). Kind of assay: GR-GFP Redistribution (AID 450;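 active = compounds whose dose series gives a full or clear partial fitted curve of increased nuclear translocation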; also: potency is read from the fitted curve at half-maximal effect). The note with it: U2OS GR-GFP nuclear translocation, laser cytometry, 2 h.
Assay [8] has the same target. Kind of assay: GR-EFC Redistribution (AID 451; calls by dose curve; also: potency is read from the fitted curve at half-maximal effect). The note with it: CHO-K1 GR-EFC translocation, beta-gal luminescence, 2 h. Put shortly:
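CHO-K1 cells stably expressing nuclear-localized β-gal enzyme acceptor and GR fused C-terminally to the enzyme donor fragment; ligand-driven nuclear translocation restores β-gal by complementation. Compounds titrated up to 46 uM final, 2 h at 37 °C; luminescence read.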

Assay [9] can be described thus: Cell Viability - N2a (AID 540). Also: potency is read from the fitted curve at half-maximal effect; nearly all actives have a fitted effect of over 45% in size. The conditions noted are these: N2a mouse neuroblastoma cell viability; activity change, negative = cytotoxicity: at 92.2 µM (top of the series). Summed up: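 Luminescent ATP signal (CellTiter-Glo, 20 min at room temperature) served as the viability read-out after N2a cells were treated with compounds for 40 hours at 37 °C. Concentration-response data were fitted to the Hill equation for AC50.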

A short description of assay [10]: Cell Viability - NIH 3T3 (AID 541). Also: potency is read from the fitted curve at half-maximal effect; nearly all actives have a fitted effect of over 25% in size. The conditions noted are these: NIH 3T3 cell viability, qHTS; activity change, negative = cytotoxicity: at 92.2 µM (top of the series). Summed up: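 Luminescent ATP signal (CellTiter-Glo) served as the viability read-out after NIH 3T3 cells were exposed to compounds over a concentration range for 40 hr at 37 °C. Hill-equation modelling of concentration-response data gave AC50.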

A short description of assay [11]: Cell Viability - HUV-EC-C (AID 542). Also: potency is read from the fitted curve at half-maximal effect; nearly all actives have a fitted effect of over 35% in size. Put shortly:
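qHTS cytotoxicity: HUV-EC-C, 1000 cells/well, 5 hr settle, compound 40 hr 37 °C, CellTiter-Glo, luminescence. AC50 via Hill equation.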

Assay [12] in a line: Cell Viability - H-4-II-E (AID 543). Also: potency is read from the fitted curve at half-maximal effect; nearly all actives have a fitted effect of over 35% in size. Summed up:
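Luminescent ATP signal (CellTiter-Glo) served as the viability read-out, with cytotoxicity seen as a concentration-dependent ATP drop. Cells were treated for 40 hours in complete medium. AC50 values derive from Hill-equation modelling.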

Assay [13] can be described thus: Cell Viability - SH-SY5Y (AID 544). Also: nearly all actives have a fitted effect of over 55% in size. The conditions noted are these: SH-SY5Y neuroblastoma cell viability; viability change, negative = cytotoxic: at 92.2 µM (top of the series). Put shortly:
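Luminescent ATP read-out (CellTiter-Glo) measures loss of viable SH-SY5Y neuroblastoma cells after 40 hr compound exposure at 37 °C. AC50 values derive from standard Hill modelling of qHTS concentration-response data.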

Assay [14] can be described thus: Cell Viability - Mesenchymal (AID 546).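 Also: potency is read from the fitted curve at half-maximal effect; cells exposed to compound for 40 hours before reading.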 The note with it: mesenchymal cells viability, qHTS; activity change, negative = cytotoxicity: at 91.7 µM (top of the series). Put shortly: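 Normal human renal glomerulus-derived kidney mesenchymal cells, 1000 per well in complete medium, were treated with compounds for 40 hr at 37 °C. Viability was read as intracellular ATP by CellTiter-Glo luminescence; AC50 values came from Hill-equation fits of qHTS concentration-response data.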

Assay [15] concerns the target 3',5'-cyclic-AMP phosphodiesterase 4B (Homo sapiens) (UniProt Q07343). Kind of assay: qHTS Assay for Inhibitors of PDE-IV (AID 607; active = well fitted activation curve with a large enough effect in the main read-out, with a control signal flat, not every such curve was filed as active; also: % of control where 0% means no effect). Put shortly:
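The readout is membrane depolarisation from a cAMP-sensing CNG channel, detected with a potential dye at ex 535/em 590. Cells were HEK293-derived (endogenous PDE-IV) at 1000 cells/well, titrated up to 22.9 uM final.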

A short description of assay [16]: Cellular Toxicity (caspase-3) HepG2 (AID 654).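 Also: cells exposed to compound for 16 hours before reading; 0% = DMSO alone and 100% = caspase signal from 100 µM tamoxifen.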 Summed up: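 Cells plated 5 hr at 37 °C, compound added, incubated 16 hr at 37 °C. Caspase-Glo 3/7 reagent followed, 20 min at room temperature, then luminescence read. Activation scored as signal increase; AC50 from Hill fit.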
The nature of assay [17]: Cellular Toxicity (caspase-3) Jurkat (AID 655).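 Also: cells exposed to compound for 16 h at 37 °C before reading.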 The note with it: Jurkat caspase-3 activation, luminescence; caspase-3 activation: at 92.2 µM (top of the series), DMSO = 0%, tamoxifen = 100%. Put shortly: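 5000 Jurkat cells/well; compound 16 hr, 37 °C; Caspase-Glo 3/7 added, 20 min RT; luminescence read. Norm: DMSO = 0%, tamoxifen 100 uM = 100%. AC50, Hill model.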
The nature of assay [18]: Cellular Toxicity (caspase-3) HUV-EC-C (AID 656).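 Also: cells exposed to compound for 16 h.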 Put shortly: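 qHTS; HUV-EC-C, 1000 cells/well; 5 hr settle, 16 hr cmpd, 37°C; Caspase-Glo 3/7, 20 min RT; luminescence. Norm: DMSO = 0%, tamoxifen 100 uM = 100%. Hill-fit AC50.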

Values without a mark were called inactive. Records with an inconclusive call do not appear. The source made the active and inactive calls. Unless noted, calls follow the shape of the dose curve; as a rule, active = well fitted curve in the direction sought with a large enough effect; inconclusive = small, poorly fitted or top-dose-only effect, or another doubt; inactive = no such curve, though single readings can be large; an effect the other way counts as inactive or inconclusive.

Glucocorticoid receptor (Homo sapiens), sequence (P04150 whole entry, looked up): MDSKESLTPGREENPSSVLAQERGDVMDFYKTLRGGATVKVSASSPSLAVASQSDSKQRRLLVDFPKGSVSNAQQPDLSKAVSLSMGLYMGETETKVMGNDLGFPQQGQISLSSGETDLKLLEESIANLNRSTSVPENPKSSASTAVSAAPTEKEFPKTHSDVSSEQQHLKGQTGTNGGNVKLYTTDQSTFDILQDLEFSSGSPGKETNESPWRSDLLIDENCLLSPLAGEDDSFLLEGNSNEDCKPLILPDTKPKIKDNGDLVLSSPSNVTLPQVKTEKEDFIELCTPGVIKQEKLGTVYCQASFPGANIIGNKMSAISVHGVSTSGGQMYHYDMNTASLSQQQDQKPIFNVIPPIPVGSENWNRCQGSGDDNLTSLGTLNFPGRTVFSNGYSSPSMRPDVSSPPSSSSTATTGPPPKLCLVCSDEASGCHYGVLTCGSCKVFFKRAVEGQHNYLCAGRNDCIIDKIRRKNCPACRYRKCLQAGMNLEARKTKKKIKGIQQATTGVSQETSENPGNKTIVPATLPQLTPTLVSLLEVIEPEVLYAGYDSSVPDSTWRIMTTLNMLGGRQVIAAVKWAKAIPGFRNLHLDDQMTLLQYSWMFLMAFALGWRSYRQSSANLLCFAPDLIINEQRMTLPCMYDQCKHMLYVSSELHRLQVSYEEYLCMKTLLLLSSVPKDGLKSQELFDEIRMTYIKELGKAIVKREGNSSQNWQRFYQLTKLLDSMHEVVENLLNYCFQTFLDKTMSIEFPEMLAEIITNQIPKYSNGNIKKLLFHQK
3',5'-cyclic-AMP phosphodiesterase 4B (Homo sapiens), sequence (Q07343 whole entry, looked up): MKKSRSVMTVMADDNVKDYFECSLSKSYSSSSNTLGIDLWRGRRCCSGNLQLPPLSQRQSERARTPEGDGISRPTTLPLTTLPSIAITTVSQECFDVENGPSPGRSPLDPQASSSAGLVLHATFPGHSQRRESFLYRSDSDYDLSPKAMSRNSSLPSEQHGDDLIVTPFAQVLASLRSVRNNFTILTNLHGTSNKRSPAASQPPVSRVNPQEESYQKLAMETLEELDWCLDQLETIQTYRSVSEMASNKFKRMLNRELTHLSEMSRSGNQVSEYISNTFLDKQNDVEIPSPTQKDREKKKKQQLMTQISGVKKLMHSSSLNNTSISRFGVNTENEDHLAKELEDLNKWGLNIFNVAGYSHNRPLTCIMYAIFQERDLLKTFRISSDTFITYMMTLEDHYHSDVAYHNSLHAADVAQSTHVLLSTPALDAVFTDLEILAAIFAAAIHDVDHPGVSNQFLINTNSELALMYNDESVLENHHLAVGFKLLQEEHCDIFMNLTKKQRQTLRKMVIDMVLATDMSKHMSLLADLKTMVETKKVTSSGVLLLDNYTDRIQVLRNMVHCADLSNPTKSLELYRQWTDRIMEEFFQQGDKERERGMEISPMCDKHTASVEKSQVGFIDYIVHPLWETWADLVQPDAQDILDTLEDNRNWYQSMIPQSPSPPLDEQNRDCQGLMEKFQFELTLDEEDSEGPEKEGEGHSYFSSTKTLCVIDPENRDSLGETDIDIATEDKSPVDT

Consider `N=C1C=CC(=C(c2ccc(N)cc2)c2ccc(N)cc2)C=C1`, for which the Potency is greater than 11.4 µM in [1]; 3.98 µM (active) in assay [2]; 15.1 µM (active) in assay [3]; 19.6 µM (active) in [4]; 18.6 µM (active) in assay [5]; greater than 46 µM in assay [7]. Also, the Potency in assay [8] is greater than 9.22 µM; in assay [9] it was 3.98 µM (active); in [10], 3.16 µM (active); in [11], 20 µM (active); in [12], 31.6 µM (active); in [14] it was 7.94 µM (active). In addition, the activity, negative = inhibition in assay [6] was -20.9%. The viability change, negative = cytotoxic in assay [13] was -99.9% (active). Further, the Potency entry in [15], in [16], in [17] and in assay [18] was “inactive” each time.
